Compound activity (PubChem)
D3 ag: qHTS of D3 Dopamine Receptor Agonist: qHTS; D(3) dopamine receptor (Homo sapiens), P35462; D3R DiscoveRx beta-arrestin cells, luminescence, 90 min; max activation, %; 410,000 compounds, 0.58% hits; AID 652048, 2013; in the data active = max activation above about 30%; also: 0% is about no effect
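Agonist-mode cell screen: cells plated at 1500/well and incubated overnight at 37 °C, then exposed to library compounds for 90 min at 37 °C. Detection reagent was added for 30–60 min at room temperature, and luminescence was read.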
D3 antag: qHTS of D3 Dopamine Receptor Antagonist: qHTS; D(3) dopamine receptor (Homo sapiens), P35462; D3R cells, DiscoveRx beta-arrestin luminescence, antagonist mode; stronger effect = lower value; max response, negative = inhibition, %; 360,000 compounds, 2.5% hits; AID 652054, 2013; in the data active = max response below about -50%; inconclusive = no clear call, values can overlap the other calls; also: % is scaled to controls: 0 for no effect and ±100 for the full control effect
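Cells expressing the human receptor were seeded at 1500 cells/well, incubated overnight at 37 degrees C in 5% CO2, then exposed to library compounds with dopamine controls for 90 minutes at 37 degrees C before luminescent detection.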
TDP1 cell CPT: qHTS for Inhibitors of human tyrosyl-DNA phosphodiesterase 1 (TDP1): qHTS in cells in presence of CPT. Potency, µM (series often up to 46.2 µM), for the others: top-dose activity change, negative = growth inhibition, actives largely listed as inhibitors. 420,000 compounds, 12% hits. chicken DT40 Tdp1-/-;hTDP1 cells + 20 nM CPT, ATP luminescence, 48 h; also: potency is read from the fitted curve at half-maximal effect; % is scaled to controls: 0 for no effect and ±100 for the full control effect; nearly all actives have a fitted effect of over 55% in size
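Chicken DT40 Tdp1-/- cells stably complemented with human TDP1 were seeded at 400 cells/well in medium containing 20 nM camptothecin, exposed to pin-transferred compounds, and grown at 37 °C for at least 48 hr. Viability was read as ATP luminescence.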
ClpP mod: qHTS Assay for Activators of ClpP. ATP-dependent Clp protease proteolytic subunit (Bacillus subtilis (strain 168)), P80244. purified B. subtilis ClpP, FRET peptide cleavage, 20 min. Potency, µM (doses to about 57.5 µM), for the others: at the highest dose activity change, negative = active. 340,000 compounds, 1.9% hits; active = well fitted falling curve with a large enough effect; inconclusive = small, poorly fitted or top-dose-only effect; inactive = no such curve, though single readings can be large or run the other way; also: potency is read from the fitted curve at half-maximal effect; the source files actives as falling curves though it sought activators and does not explain the sign; nearly all actives have a fitted effect of over 65% in size
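Buffer: 100 mM Tris/HCl pH8, 100 mM KCl, 0.05% low protease BSA, 2.5% glycerol, 0.01% Tween-20. ClpP 10 microg/mL final; 20 min RT; delta FRET normalized to ADEP and DMSO controls.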
TDP1 cell noCPT: qHTS for Inhibitors of human tyrosyl-DNA phosphodiesterase 1 (TDP1): qHTS in cells in absence of CPT; DT40 Tdp1-/- hTDP1 cells, no CPT, ATP luminescence, 48 h; AID 686978, 2013; 420,000 compounds, 15% hits; Potency, µM (titrated, usually from 46.2 µM), inactives show at the highest dose activity change, negative = growth inhibition, actives largely listed as inhibitors; also: potency is read from the fitted curve at half-maximal effect; % is scaled to controls: 0 for no effect and ±100 for the full control effect; nearly all actives have a fitted effect of over 55% in size
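Chicken DT40 Tdp1-/- cells complemented with human TDP1, screened without camptothecin (DMSO vehicle only), 400 cells/well. Compounds pin-transferred, cells incubated at 37 °C for at least 48 hr. Growth read as ATP-dependent luminescence (CellTiter-Glo, 30 min at RT).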
IL-1B inflam inh: qHTS for Inhibitors of Inflammasome Signaling: IL-1-beta AlphaLISA Primary Screen; activity change, % at 57.5 µM; 360,000 compounds, 4.7% hits; AID 743279, 2014; THP-1 LPS/ATP IL-1B secretion, AlphaLISA, 16 h; stronger effect = lower value; in the data active = activity change below about -50%; inconclusive = mostly about -30% to -49%; also: % is scaled to controls: 0 for no effect and ±100 for the full control effect
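THP-1 cells pretreated 1 hr with compounds (up to 57.5 uM final), then stimulated with LPS (250 ng/mL final) plus ATP (1.25 mM final); secreted IL-1B measured by AlphaLISA after 16 hr, decreased signal indicating inhibition.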
* = called active by the depositor; ? = inconclusive; / = no result given; ! = a repeat was not active. Only some compounds are listed: those with a hit (about 21% of all), similar ones and a draw of the others. Unless noted, calls follow the shape of the dose curve; as a rule, active = well fitted inhibition curve with a large enough effect; inconclusive = small, poorly fitted or top-dose-only effect; inactive = flat fitted curve, though single readings scatter.

SMILES	D3 ag	D3 antag	TDP1 cell CPT	ClpP mod	TDP1 cell noCPT	IL-1B inflam inh
CCCCCCOc1ccc(N2C(=O)CC(N3CCN(CCN=CC4=C(O)CC(C)(C)CC4=O)CC3)C2=O)cc1 (centres undefined)	1	9	-7%	1%	?	-4
COc1ccc(-c2cc(C(F)(F)F)nc(NCc3ccccc3)n2)cc1	-13	/	26µM*	4%	?	/
COCc1ccc(CN2CCC(CO)(CC3CCCCO3)CC2)o1 (centres undefined)	-9	3	12%	/	-1%	9
CC(NC(=O)c1ccc(F)cc1F)C1CC2CCC1C2 (centres undefined)	0	-15	5%	/	-14%	1
CN(Cc1ccccc1)c1nccn2ccnc12	6	14	?	-5%	?	41
COc1ccc(N2CCN(C(=O)c3ccc(-c4nc5ccccc5s4)o3)CC2)cc1	2	10	16µM*	0%	12µM*	44
COc1ccc(S(=O)(=O)N(CC(=O)NCCSc2ccccc2)c2ccc(Cl)cc2)cc1	-8	/	16µM*	-16%	12µM*	/
Cc1nn(-c2cc(Cl)ccc2Cl)c(C)c1C(=O)O	-7	6	7%	/	-2%	0
CCn1cc(C(=O)NCCCN(CC(C)C)CC(C)C)c(=O)c2cc(S(=O)(=O)N(C)C3CCCCC3)ccc21	-3	-10	?	1%	?	-2
NC(=O)CC(NC(=O)Cc1ccc(Br)cc1)c1ccc(NC2CCCC2)c([N+](=O)[O-])c1 (centres undefined)	-7	-21	?	-1%	?	-6
OC(c1ccc(Cl)c(F)c1)c1ncc(-c2ccc(F)cc2)[nH]1 (centres undefined)	3	8	?	2%	-19%	1
COc1ccc(CNC(=O)c2c(C)nc3ccccn23)cc1	-3	12	-24%	-24%	?	27
O=C(CCS(=O)(=O)c1cc(Br)cc2c1N(C(=O)C1CC1)CC2)Nc1ccc(F)cc1	-20	/	-3%	-1%	-4%	/
CC1(Cc2ccccc2C#N)C(=O)Nc2cc(-c3ccccc3Cl)ccc21 (centres undefined)	5	-25	23µM*	2%	?	-20
CC1(C(=O)Nc2ccc3c(c2)OCO3)CCN1C(=O)Cc1cccc2ccccc12 (centres undefined)	13	0	21µM*	0%	16µM*	6
Cc1nn(-c2ccccc2)c(Cl)c1C(=O)NCC1CCCO1 (centres undefined)	6	0	-9%	1%	-5%	-2
Cc1cc(C)nc(N2CCC(C(=O)NCCc3ccc(Cl)cc3)CC2)n1	3	-21	13µM*	-12%	?	0
COc1ccc(NC(=O)CC2C(=O)N(c3ccc(OC)cc3)C(=O)N2CCC2=CCCCC2)cc1 (centres undefined)	3	/	?	1%	?	/
CCN1C(=O)[C@H]2[C@@H](c3ccc(-c4cccc(Cl)c4)c(OC)c3)N[C@@](C)(C(=O)OC)[C@H]2C1=O	-15	-3	13µM*	4%	?	-7
Cn1c(=S)c2[nH]c(SCCC(C)(C)C)nc2n(C)c1=O	3	28	1.5µM*	-4%	1µM*	0
CCCC(=O)Nc1c(-c2ccc(OC)cc2)c(=O)c2ccccc2n1C	4	-10	-10%	16µM*	-18%	-1
Cc1cccc(S(=O)(=O)c2cn(Cc3ccccc3)c3cc(N4CCC(C)CC4)c(F)cc3c2=O)c1	-5	/	5.8µM*	5%	8.2µM*	/
CCCN(CCC)CCCNC(=O)C1CCCN(S(=O)(=O)c2cccc3nsnc23)C1 (centres undefined)	0	/	10%	1%	-5%	/
CC(C)c1nc(C(=O)N2CCc3c([nH]c4ccccc34)C2c2ccccn2)cs1 (centres undefined)	-1	-21	-8%	/	-19%	-64*
Cn1c(SCc2cnc(-c3ccccc3)s2)nnc1C1COc2ccccc2O1 (centres undefined)	-2	3	-25%	0%	-13%	-7
SMILES	D3 ag	D3 antag	TDP1 cell CPT	ClpP mod	TDP1 cell noCPT	IL-1B inflam inh
CCOC(=O)CSC1=NC(=O)/C(=C\c2ccc(Cl)cc2)S1	-5	-78*	4.6µM*	0%	7.3µM*	?
COc1ccc(N2CC(O)=C(c3nc(-c4ccc(F)cc4)cs3)C2=N)cc1Cl	1	1	?	0%	?	12
COc1c(Cl)cc(Cl)cc1CNCCSc1nnnn1C	-6	/	4%	1%	-14%	/
CC(=O)N1N=C(c2ccco2)CC1c1cccs1 (centres undefined)	1	-9	?	-3%	-14%	7
CCN1C(C)=CC(=O)[C@@H](O)[C@H]1c1ccccc1Br	-14	8	-8%	1%	-9%	88
N#CCCn1cc(C=O)c(-c2cccs2)n1	5	2	?	/	?	78
COc1ccc(N2C(=O)/C(=C/c3ccc([N+](=O)[O-])cc3)N=C2C)c(OC)c1	2	4	3.7µM*	/	2.1µM*	8
CCC1CSC(Nc2ccc(C(=O)/C=C/c3ccc(Br)cc3)cc2)=N1 (centres undefined)	-3	-20	?	/	?	-93*
COc1cccc(NC(=O)CN(C)C(=O)c2ccc(N3CCCCC3)c([N+](=O)[O-])c2)c1	-11	-29	?	1%	?	22
CCS(=O)(=O)c1ncc(N(Cc2ccccc2)Cc2ccco2)c(C(=O)Nc2ccc(C)c(C)c2)n1	1	/	21µM*	-5%	12µM*	/
CCN(CC)CCN(C(=O)c1ccco1)c1nc2c(C)cccc2s1	-23	/	15µM*	?	21µM*	/
OCCN(CCO)c1nc(N2CCCCC2)c2nc(N(CCO)CCO)nc(N3CCCCC3)c2n1	-1	-6	4.6µM*	-14%	15µM*!	-18
COc1ccc(-n2c(=O)c3c4c(sc3n(CC(=O)C(C)(C)C)c2=O)CCCC4)c(OC)c1	-1	/	15µM*	-1%	?	/
